The source made the active and inactive calls. The calls were made as follows: active = hit-call score of the fitted dose curve at least 0.9, where 1 is the maximum; inactive = score below 0.9.
Tests used:
[1] = APR_HepG2_P-H2AX_72hr: Apredica 72-hour HepG2 Assay for H2AX Phosphorylation (AID 2282916); details: imaging, actives raise or lower the signal;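 also: phospho-histone H2A.x immunostain intensity per cell marking DNA damage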
Outline: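 HepG2 cells treated 72 h at 0.39–200 uM, 0.5% DMSO final, duplicates. Formaldehyde-fixed, Triton-permeabilised, immunostained for phospho-H2A.x with Hoechst; fluorescence imaged at 20x, bidirectional fit versus DMSO.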

[2] = APR_HepG2_MitoMembPot_72hr: Apredica 72-hour HepG2 Assay for Mitochondrial Membrane Potential (AID 2282917); details: imaging, actives raise or lower the signal
Outline: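 HepG2 cells exposed 72 h to compounds at 0.39–200 uM (0.5% v/v DMSO, duplicates); MitoTracker Red CMXRos 250 nM loaded 30 min before 3.7% formaldehyde fixation, imaged by HCS fluorescence. Bidirectional fit versus DMSO.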

[3] = APR_HepG2_MitoticArrest_72hr: Apredica 72-hour HepG2 Assay for Mitotic Arrest (AID 2282918); details: high-content imaging, actives raise or lower the signal
Outline: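 HepG2 cells were exposed for 72 hr to compound at 0.39–200 uM (10 concentrations, duplicate) in 0.5% v/v DMSO, fixed in 3.7% formaldehyde, immunostained for phospho-histone H3 with Hoechst 33342 and imaged by high-content fluorescence; bidirectional fits versus DMSO.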

[4] = APR_HepG2_MicrotubuleCSK_72hr: Apredica 72-hour HepG2 Assay for Microtubule CSK Stabilty (AID 2282919); details: HepG2 microtubule cytoskeleton, high-content imaging, actives raise or lower the signal
Outline: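 HepG2 human liver cells were dosed for 72 h at ten concentrations from 0.39 to 200 uM in duplicate (0.5% v/v DMSO final). Fixed, permeabilized cells were immunostained for alpha-tubulin (Cy5) with a Hoechst counterstain and imaged at 20x.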

[5] = APR_HepG2_P-H2AX_24hr: Apredica 24-hour HepG2 Assay for H2AX Phosphorylation (AID 2282920); details: high-content imaging, actives raise or lower the signal
Outline: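 HepG2 human liver cells were exposed for 24 hr to compounds at 0.39–200 uM in duplicate, with 0.5% v/v DMSO final. Fixed cells were immunostained for phospho-histone H2A.x plus Hoechst 33342, imaged by HCS fluorescence, and fitted bidirectionally against DMSO.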

[6] = APR_HepG2_StressKinase_72hr: Apredica 72-hour HepG2 Assay for Stress Kinase (AID 2282921); details: HepG2 stress kinase (phospho-c-Jun) imaging, actives raise or lower the signal
Outline: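 HepG2 cells treated 72 hr with 0.39–200 uM compound, 0.5% v/v DMSO, duplicate wells. After formaldehyde fixation and Triton permeabilization, stained with anti-phospho-c-Jun (1:500) and Cy3 secondary, imaged at 20x. Fitted in both directions against DMSO.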

[7] = APR_HepG2_StressKinase_24hr: Apredica 24-hour HepG2 Assay for Stress Kinase (AID 2282922); details: HepG2 stress kinase (phospho-c-Jun) imaging, actives raise or lower the signal
Outline: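 HepG2 cells exposed 24 hr to compound at 0.39–200 uM (10 concentrations, duplicate), 0.5% v/v DMSO final. Fixed in 3.7% formaldehyde, permeabilized with Triton X-100, immunolabeled for phospho-c-Jun with Hoechst 33342; HCS fluorescence imaging, bidirectional fit versus DMSO.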

[8] = APR_HepG2_p53Act_72hr: Apredica 72-hour HepG2 Assay for p53 Activation (AID 2282923); details: high-content imaging, actives raise or lower the signal;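 also: average cellular p53 protein immunofluorescence intensity in HepG2 cells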
Outline: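 HepG2 cells exposed 72 h to 0.39–200 uM in 0.5% DMSO, duplicates. Fixed, permeabilized cells immunostained for p53 (Cy5) with Hoechst; imaged at 20x, fluorescence analyzed bidirectionally against DMSO.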

[9] = APR_HepG2_MitoMass_72hr: Apredica 72-hour HepG2 Assay for Mitochondrial Mass (AID 2282924); details: high-content imaging, actives raise or lower the signal;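 also: MitoTracker Red CMXRos stain intensity per cell imaged as mitochondrial mass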
Outline: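 HepG2 cells were exposed for 72 hr to compounds at 0.39–200 uM (ten concentrations, duplicate, 0.5% v/v DMSO final). Live cells were stained with 250 nM MitoTracker Red CMXRos for 30 min, then fixed in 3.7% formaldehyde and imaged by HCS fluorescence.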

[10] = ATG_CRE_CIS: Attagene CIS-FACTORIAL HepG2 Assay for human cAMP Responsive Element (CRE) binding protein 3 (AID 2282926); details: HepG2 CRE cis-reporter, Attagene multiplexed mRNA; actives raise or lower the signal
Outline: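 HepG2 cells transiently transfected with a multiplexed reporter library (CRE-driven unit among them) were dosed for 24 h. Reporter mRNA was quantified by RT-PCR, fluorescent labelling, HpaI digestion and capillary electrophoresis, with bidirectional fitting against DMSO baseline.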

[11] = target: CCAAT/enhancer-binding protein beta (Homo sapiens) (UniProt P17676); assay: ATG_C_EBP_CIS: Attagene CIS-FACTORIAL HepG2 Assay for human CCAAT/Enhancer Binding Protein (C/EBP) beta (AID 2282927); details: HepG2 Attagene cis-factorial transcription factor reporter; actives raise or lower the signal
Chain of CCAAT/enhancer-binding protein beta (Homo sapiens) (P17676 whole entry, looked up): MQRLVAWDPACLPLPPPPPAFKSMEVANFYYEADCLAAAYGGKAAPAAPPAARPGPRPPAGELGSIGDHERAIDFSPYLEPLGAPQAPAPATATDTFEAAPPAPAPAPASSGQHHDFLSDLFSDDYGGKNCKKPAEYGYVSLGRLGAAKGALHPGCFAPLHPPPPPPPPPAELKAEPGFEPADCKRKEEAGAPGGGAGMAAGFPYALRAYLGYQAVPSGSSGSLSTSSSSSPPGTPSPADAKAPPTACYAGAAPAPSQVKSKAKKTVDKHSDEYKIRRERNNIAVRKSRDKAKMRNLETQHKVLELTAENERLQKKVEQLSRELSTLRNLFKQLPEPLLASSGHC
Outline: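 Following a 24 h incubation with test chemical, transfected HepG2 cells yielded RNA whose reporter transcripts were quantified by RT-PCR and fluorescent capillary electrophoresis, with DMSO serving as baseline for bidirectional fitting.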

[12] = ATG_DR4_LXR_CIS: Attagene CIS-FACTORIAL HepG2 Assay for human Liver X Receptor (LXR), DR4 submotif (AID 2282929); details: HepG2 Attagene DR4 cis-reporter, mRNA transcription; actives raise or lower the signal
Outline: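 Readout: reporter transcript fluorescence after RT-PCR and capillary electrophoresis, fitted bidirectionally against DMSO controls. Human HepG2 liver cells carried transiently transfected multiplexed reporter constructs; endogenous transcription factor activity measured 24 h post-dosing.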

[13] = ATG_AP_2_CIS: Attagene CIS-FACTORIAL HepG2 Assay for human Activator Protein 2 (AP-2) (AID 2282932); details: HepG2 AP-2 cis-reporter, Attagene transcription factor profiling; actives raise or lower the signal
Outline: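 Bidirectional curve fitting against DMSO was applied to reporter mRNA signals from HepG2 cells 24 h after dosing. Cis-promoter reporter units, transiently transfected, were read by RT-PCR plus capillary electrophoresis.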

[14] = ATG_BRE_CIS: Attagene CIS-FACTORIAL HepG2 Assay for human Bone Morphogenetic Protein (BMP) Response Element (BRE) (AID 2282933); details: HepG2 BMP response element reporter, Attagene transcription factor profiling; actives raise or lower the signal
Outline: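 After a 24 h chemical treatment, transiently transfected HepG2 cells were lysed for RNA; reporter transcripts were quantified by fluorescent RT-PCR and capillary electrophoresis, normalised to DMSO.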

[15] = target: Retinoic acid receptor alpha (Homo sapiens) (UniProt P10276); assay: ATG_DR5_RAR_CIS: Attagene CIS-FACTORIAL HepG2 Assay for human Retinoic Acid Receptor Alpha (RARE), DR5 submotif (AID 2282934); details: HepG2 Attagene cis-factorial RARE DR5 reporter, mRNA; actives raise or lower the signal;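 as to AC50: reporter responds to endogenous RAR alpha beta and gamma in HepG2 not RARA alone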
Chain of Retinoic acid receptor alpha (Homo sapiens) (P10276 whole entry, looked up): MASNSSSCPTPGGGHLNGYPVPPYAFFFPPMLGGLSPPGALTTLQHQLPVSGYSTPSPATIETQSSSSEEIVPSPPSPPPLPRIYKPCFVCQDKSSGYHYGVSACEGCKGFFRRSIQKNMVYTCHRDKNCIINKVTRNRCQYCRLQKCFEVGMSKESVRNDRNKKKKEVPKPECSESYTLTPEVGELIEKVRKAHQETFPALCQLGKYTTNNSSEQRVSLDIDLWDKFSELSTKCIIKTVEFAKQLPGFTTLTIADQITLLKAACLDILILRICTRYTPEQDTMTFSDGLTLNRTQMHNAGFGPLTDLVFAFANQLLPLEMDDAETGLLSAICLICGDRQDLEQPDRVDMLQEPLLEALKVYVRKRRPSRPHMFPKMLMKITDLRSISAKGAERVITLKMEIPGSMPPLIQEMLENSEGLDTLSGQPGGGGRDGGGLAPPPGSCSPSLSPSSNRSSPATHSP
Outline: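 Endpoint fitted in both directions relative to DMSO as negative control. It reflects DR5 cis-element reporter mRNA induction in transiently transfected HepG2 cells, measured 24 h after dosing through RT-PCR and fluorescent capillary electrophoresis.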

[16] = target: Transcription factor E2F1 (Homo sapiens) (UniProt Q01094); assay: ATG_E2F_CIS: Attagene CIS-FACTORIAL HepG2 Assay for human E2F Transcription Factor 1 (AID 2282935); details: HepG2 Attagene cis-reporter, E2F reporter RNA transcripts; actives raise or lower the signal
Chain of Transcription factor E2F1 (Homo sapiens) (Q01094 whole entry, looked up): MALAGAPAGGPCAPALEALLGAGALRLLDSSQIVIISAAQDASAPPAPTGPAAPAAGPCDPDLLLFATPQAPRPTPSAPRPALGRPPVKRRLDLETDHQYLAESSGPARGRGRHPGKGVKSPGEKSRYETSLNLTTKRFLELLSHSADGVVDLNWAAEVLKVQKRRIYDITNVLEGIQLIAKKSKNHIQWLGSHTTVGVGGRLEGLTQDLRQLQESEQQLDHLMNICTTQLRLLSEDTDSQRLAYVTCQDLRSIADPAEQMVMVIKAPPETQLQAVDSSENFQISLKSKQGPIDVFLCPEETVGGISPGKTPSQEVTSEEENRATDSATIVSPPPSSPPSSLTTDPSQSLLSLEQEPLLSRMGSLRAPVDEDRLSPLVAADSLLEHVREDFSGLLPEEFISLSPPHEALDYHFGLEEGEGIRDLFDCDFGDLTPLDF
Outline: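 Multiplexed cis-reporter assay: HepG2, transient transfection, 24 h dosing, mRNA quantitation by labeled RT-PCR and CE.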

[17] = APR_HepG2_NuclearSize_72hr: Apredica 72-hour HepG2 Assay for Nuclear Size (AID 2282925); details: high-content imaging, actives raise or lower the signal
Outline: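 HepG2 cells were exposed to compounds at ten concentrations from 0.39 to 200 uM (duplicate, 0.5% DMSO final) for 72 hr. After fixation in 3.7% formaldehyde, nuclei were stained with Hoechst 33342 (2 ug/mL) and imaged at 20x.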

[18] = target: Aryl hydrocarbon receptor (Homo sapiens) (UniProt P35869); assay: ATG_Ahr_CIS: Attagene CIS-FACTORIAL HepG2 Assay for human Aryl Hydrocarbon Receptor (Ahr) (AID 2282930); details: HepG2 AhR cis-factorial reporter transcription; actives raise or lower the signal
Chain of Aryl hydrocarbon receptor (Homo sapiens) (P35869 whole entry, looked up): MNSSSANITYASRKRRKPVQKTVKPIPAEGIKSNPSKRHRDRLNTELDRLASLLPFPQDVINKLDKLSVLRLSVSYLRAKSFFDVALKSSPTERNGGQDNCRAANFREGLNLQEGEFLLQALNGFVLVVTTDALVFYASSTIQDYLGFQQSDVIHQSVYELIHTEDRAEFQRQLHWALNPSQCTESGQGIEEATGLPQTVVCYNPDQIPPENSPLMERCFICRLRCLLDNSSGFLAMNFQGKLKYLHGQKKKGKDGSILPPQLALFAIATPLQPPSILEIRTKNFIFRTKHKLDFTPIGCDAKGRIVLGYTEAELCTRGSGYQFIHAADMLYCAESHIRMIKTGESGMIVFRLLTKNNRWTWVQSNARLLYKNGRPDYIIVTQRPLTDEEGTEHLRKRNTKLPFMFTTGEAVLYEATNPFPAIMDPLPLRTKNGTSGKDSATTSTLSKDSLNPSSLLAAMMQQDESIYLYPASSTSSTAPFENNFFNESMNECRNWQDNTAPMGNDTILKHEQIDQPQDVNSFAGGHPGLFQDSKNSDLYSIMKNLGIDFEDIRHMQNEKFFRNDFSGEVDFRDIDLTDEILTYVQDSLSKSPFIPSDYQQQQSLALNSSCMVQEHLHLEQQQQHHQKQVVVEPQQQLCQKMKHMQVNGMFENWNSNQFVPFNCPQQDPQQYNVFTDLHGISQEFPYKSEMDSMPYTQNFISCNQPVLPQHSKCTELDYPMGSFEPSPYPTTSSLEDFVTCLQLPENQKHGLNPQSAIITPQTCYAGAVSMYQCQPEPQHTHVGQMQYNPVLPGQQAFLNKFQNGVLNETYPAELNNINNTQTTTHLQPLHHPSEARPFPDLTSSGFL
Outline: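 Values derive from bidirectional fitting against DMSO negative control. Underlying signal: cis-element reporter mRNA in transiently transfected HepG2, harvested 24 h post-dose and measured by RT-PCR plus capillary electrophoresis.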

[19] = ATG_AP_1_CIS: Attagene CIS-FACTORIAL HepG2 Assay for human Activator Protein 1 (AP-1) (AID 2282931); details: HepG2 Attagene cis-factorial AP-1 reporter mRNA; actives raise or lower the signal
Outline: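 Reporter transcripts were measured 24 h after dosing by RT-PCR and capillary electrophoresis of fluorescent fragments. Cells: HepG2 carrying transfected cis-regulated reporter constructs reading endogenous factor activity. Gain or loss fitted against DMSO.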

[20] = ATG_CMV_CIS: Attagene CIS-FACTORIAL HepG2 Assay for human CMV (Internal Marker) (AID 2282928); details: HepG2 CMV promoter reporter, transcription factor profiling; actives raise or lower the signal;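 also: endpoint acts as a background internal control marker rather than a target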
Outline: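 Endogenous transcription factor activity read in HepG2 via transfected cis-promoter reporter units. After 24 h dosing, reporter mRNA measured by RT-PCR/capillary electrophoresis; gain or loss of signal fit relative to DMSO.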

Measured: AC50

OCCCl
not listed: [17] | [18] | [19] | [20]
inactive: all other assays above

C=CCc1ccc2c(c1)OCO2
not listed: [17] | [18] | [19] | [20]
inactive: all other assays above

CCC(C)c1ccc(O)cc1 (stereo unspecified)
active: [10] 59.7 µM | [12] 100 µM | [14] 100 µM
not listed: [15] | [17] | [18] | [19] | [20]
inactive: all other assays above

Cc1ccc([N+](=O)[O-])cc1
not listed: [3] | [15] | [16] | [20]
inactive: all other assays above

c1ccc2c(c1)oc1ccccc12
active: [3] 0.0888 µM
not listed: [15] | [16] | [17] | [18] | [20]
inactive: all other assays above

CCOC(=O)[C@]1(c2ccccc2)Oc2ccccc2[C@@H]1N
active: [1] 112 µM | [3] 90.8 µM | [5] 120 µM | [6] 109 µM | [10] 20.3 µM | [11] 33 µM | [12] 52.4 µM | [13] 55.1 µM | [14] 22.5 µM | [15] 13.6 µM
inactive: [2] | [4] | [7] | [9] | [17] | [18]

CN(C)[C@@H]1C(=O)C(C(N)=O)=C(O)[C@@]2(O)C(=O)C3=C(O)c4c(O)cccc4[C@@](C)(O)[C@H]3C[C@@H]12
active: [20] 137 µM
not listed: [3] | [15] | [18]
inactive: all other assays above

COC(=O)c1ccccc1N
not listed: [15] | [16] | [17] | [18] | [19] | [20]
inactive: all other assays above

Oc1ccccc1Cl
not listed: [15] | [16] | [17] | [19] | [20]
inactive: all other assays above

c1ccc2c(c1)-c1cccc3cccc-2c13
active: [1] 108 µM
not listed: [3] | [18] | [19]
inactive: all other assays above

[O-][Cl+]O
active: [5] 66.5 µM | [7] 110 µM
not listed: [17] | [19] | [20]
inactive: all other assays above

CNC(=O)Oc1cccc2c1OC(C)(C)C2
not listed: [16] | [17] | [18] | [20]
inactive: all other assays above

OCCCBr
not listed: [3]
inactive: all other assays above

Nc1cc(Cl)cc(C(=O)O)c1Cl
not listed: [3] | [18]
inactive: all other assays above

CN(C)c1ccccc1
not listed: [17] | [18] | [19]
inactive: all other assays above

Cc1ccc(N)c(N)c1
active: [20] 33.3 µM | [19] 27.5 µM
not listed: [3] | [16] | [18]
inactive: all other assays above

Source: PubChem BioAssay (EPA / NIEHS)
